PubChem BioAssay
The source made the active and inactive calls. Unless noted, the rule behind the calls is not given here.

What was measured:
[1] = anti-His antibody binders, primary screen, artefact control for SMM control protein annotation, biochemical, small-molecule microarray, 635 nm fluorescence (AID 1128); details: anti-His Alexa647 antibody binding, higher = more signal;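 note: score merges feature fluorescence with signal-to-noise for each printed compound spot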
[2] = system: Human papillomavirus type 1a E7 protein (residues 1-88); experiment: HPV1a E7 small-molecule binders, primary screen, biochemical, small-molecule microarray, residues 1-88, 635 nm (AID 1129); details: small-molecule microarray binding, fluorescence 635 nm; higher = more signal
[3] = biological target: Focal adhesion kinase 1 (Homo sapiens) (UniProt Q05397); experiment: small-molecule microarray binders of FAK, primary screen, biochemical, 635/667 nm fluorescence, BSA, DTT (AID 1130); details: PTK2 binding, 635 nm fluorescence, higher = more signal;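 note: composite of spot emission at 667 nm and signal to noise over triplicate slides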
[4] = system: Fibrinogen (Alexa647-labelled); experiment: fibrinogen binders on compound microarrays, profiling panel, artefact control for SMM control-protein annotation, biochemical, small-molecule microarray, 635/667 nm fluorescence (AID 1131); details: fibrinogen-A647 binding fluorescence, higher = more signal;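 note: z-score merges 667 nm fluorescence with per-spot signal-to-noise over triplicate slides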
[5] = biological target: Follistatin (Homo sapiens) (UniProt P19883); experiment: follistatin binders on small-molecule microarrays, primary screen, biochemical, small-molecule microarray, 635/667 nm fluorescence (AID 1132); details: FST binding, 635 nm fluorescence, higher = more signal
[6] = biological target: Fibroblast growth factor 2 (Homo sapiens) (UniProt P09038); experiment: FGF2 binders on small-molecule microarrays, primary screen, biochemical, small-molecule microarray, 635/667 nm fluorescence (AID 1133); details: small-molecule microarray binding, FGF2, fluorescence 635/667; higher = more signal
[7] = mitochondrial membrane potential change in A549 cells, profiling panel, cell-based, JC-1 fluorescence, basal, 24 h, 100 nL (AID 1138); details: higher = more signal;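 note: A549 lung adenocarcinoma cells under basal conditions with no added stimulus; test concentration not given here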
Lefty1 = Lefty1 binders on small-molecule microarrays, primary screen, biochemical, small-molecule microarray, 635/667 nm fluorescence (AID 1139); details: small-molecule microarray binding, fluorescence 635/667; higher = more signal
[8] = system: wheat germ agglutinin (Triticum aestivum), Alexa647-labelled; experiment: wheat germ agglutinin binders on compound microarrays, profiling panel, artefact control for SMM control-protein annotation, biochemical, small-molecule microarray, 635/667 nm fluorescence (AID 1140); details: WGA-A647 binding, 635 nm fluorescence, higher = more signal;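 note: score merges 667 nm feature emission with signal to noise over triplicate slides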
[9] = biological target: Luciferin 4-monooxygenase (Photinus pyralis) (UniProt P08659); experiment: firefly luciferase enzyme inhibitors, primary screen, biochemical, luminescence, purified enzyme, 2006 set (AID 1141); details: SteadyGlo luminescence, 30 min, higher = more signal, called active from +8 up or from −8 down;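 note: cell-free assay with purified firefly luciferase at 100 ng per well in PBS; test concentration not given here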
[10] = system: Wnt5a (protein binding on small-molecule microarray); experiment: Wnt5a binders on small-molecule microarray, primary screen, biophysical, 635/667 nm fluorescence (AID 1142); details: 635 nm fluorescence, higher = more signal;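 note: fluorescence read at 667 nm with signal to noise per printed feature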
[11] = cell viability in Huh7 cells, primary screen, cytotoxicity control for HCV replication inhibitor project, CellTiter-Glo luminescence, basal, 48 h (AID 1143); details: Huh7 HCV replicon, higher = more signal, called active from +8 up or from −8 down;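 note: Huh7 hepatoma cells carrying a hepatitis C replication reporter with no stimulus; test concentration not given here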
[12] = P. aeruginosa biofilm formation inhibitors, primary screen, PAO1 strain, BacTiter-Glo luminescence, LB-PBS (AID 1144); details: 12 h, higher = more signal
[13] = CREB reporter modulators without forskolin, primary screen, cell-based, PC12, CRE-LacZ reporter, unstimulated (AID 1145); details: no forskolin, luminescence, 4.5 h, higher = more signal, called active from +8 up or from −8 down
[14] = CREB reporter modulators under forskolin, primary screen, cell-based, PC12, CRE-LacZ reporter, forskolin-stimulated (AID 1146); details: luminescence, 4.5 h, higher = more signal, called active from +8 up or from −8 down;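 note: PC12 cells with 6xCRE LacZ reporter stimulated by forskolin 10 µM; beta-galactosidase reporter signal reflecting CREB driven transcription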
[15] = biological target: Streptavidin (Streptomyces avidinii) (UniProt P22629); experiment: streptavidin binders on small-molecule microarray, primary screen, artefact control for SMM compound annotation, biophysical, 635/667 nm fluorescence (AID 1147); details: streptavidin binding, higher = more signal;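 note: signal reflects streptavidin binding to arrayed compounds as a control protein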
[16] = small-molecule binders of probe aInhba, primary screen, biochemical, small-molecule microarray, 635/667 nm fluorescence (AID 1148); details: higher = more signal;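 note: score merges 667nm spot fluorescence with signal-to-noise for antibody binding to printed compounds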
Torsin-1A (Homo sapiens) [17] = biological target: Torsin-1A (Homo sapiens) (UniProt O14656); experiment: torsin A binders from cell lysate, primary screen, small-molecule microarray, wild-type, 635/667 nm (AID 1149); details: COS7 hTOR1A-WT lysate, 635 nm fluorescence, higher = more signal
Torsin-1A (Homo sapiens) [18] = biological target: Torsin-1A (Homo sapiens) (UniProt O14656); experiment: small-molecule binders of mutant TOR1A in lysate, primary screen, cell lysate, small-molecule microarray, COS7 lysate, 635/667 nm fluorescence (AID 1150); details: COS7 hTOR1A mutant lysate, 635 nm fluorescence, higher = more signal;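 note: score pools 667 nm emission and signal to noise measuring lysate protein binding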
[19] = system: Sonic hedgehog protein (Shh); experiment: small-molecule binders of Shh protein, primary screen, biochemical, small-molecule microarray, 635/667 nm fluorescence (AID 1151); details: small-molecule microarray binding, 635 nm fluorescence; higher = more signal;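 note: Shh protein binding to compounds spotted on small-molecule microarray slides; score combines spot fluorescence intensity with signal-to-noise across triplicate slides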

Sequence of Luciferin 4-monooxygenase (Photinus pyralis) (P08659 whole entry, looked up): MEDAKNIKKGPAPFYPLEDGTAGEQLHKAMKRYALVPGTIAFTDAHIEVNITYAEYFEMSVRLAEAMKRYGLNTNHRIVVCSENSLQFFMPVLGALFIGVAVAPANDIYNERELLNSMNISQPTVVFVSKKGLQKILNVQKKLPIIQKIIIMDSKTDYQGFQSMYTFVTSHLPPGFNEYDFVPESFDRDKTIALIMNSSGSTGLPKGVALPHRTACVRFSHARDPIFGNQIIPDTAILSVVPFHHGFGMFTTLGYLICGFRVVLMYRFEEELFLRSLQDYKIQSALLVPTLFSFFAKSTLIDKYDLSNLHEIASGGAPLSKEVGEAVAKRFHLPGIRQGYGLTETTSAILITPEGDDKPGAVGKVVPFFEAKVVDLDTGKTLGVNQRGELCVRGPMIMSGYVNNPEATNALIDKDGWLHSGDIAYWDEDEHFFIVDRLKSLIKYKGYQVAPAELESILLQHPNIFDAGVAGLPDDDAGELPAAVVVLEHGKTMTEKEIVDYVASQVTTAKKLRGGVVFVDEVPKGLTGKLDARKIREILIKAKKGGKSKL
Sequence of Fibroblast growth factor 2 (Homo sapiens) (P09038 whole entry, looked up): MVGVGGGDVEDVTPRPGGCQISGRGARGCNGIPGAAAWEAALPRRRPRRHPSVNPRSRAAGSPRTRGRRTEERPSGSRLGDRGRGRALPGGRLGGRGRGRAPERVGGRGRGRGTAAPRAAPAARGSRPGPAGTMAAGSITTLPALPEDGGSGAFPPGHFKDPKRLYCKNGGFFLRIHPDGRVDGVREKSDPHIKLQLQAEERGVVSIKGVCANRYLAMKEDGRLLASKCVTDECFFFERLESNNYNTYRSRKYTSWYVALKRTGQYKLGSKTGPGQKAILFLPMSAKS
Sequence of Focal adhesion kinase 1 (Homo sapiens) (Q05397 whole entry, looked up): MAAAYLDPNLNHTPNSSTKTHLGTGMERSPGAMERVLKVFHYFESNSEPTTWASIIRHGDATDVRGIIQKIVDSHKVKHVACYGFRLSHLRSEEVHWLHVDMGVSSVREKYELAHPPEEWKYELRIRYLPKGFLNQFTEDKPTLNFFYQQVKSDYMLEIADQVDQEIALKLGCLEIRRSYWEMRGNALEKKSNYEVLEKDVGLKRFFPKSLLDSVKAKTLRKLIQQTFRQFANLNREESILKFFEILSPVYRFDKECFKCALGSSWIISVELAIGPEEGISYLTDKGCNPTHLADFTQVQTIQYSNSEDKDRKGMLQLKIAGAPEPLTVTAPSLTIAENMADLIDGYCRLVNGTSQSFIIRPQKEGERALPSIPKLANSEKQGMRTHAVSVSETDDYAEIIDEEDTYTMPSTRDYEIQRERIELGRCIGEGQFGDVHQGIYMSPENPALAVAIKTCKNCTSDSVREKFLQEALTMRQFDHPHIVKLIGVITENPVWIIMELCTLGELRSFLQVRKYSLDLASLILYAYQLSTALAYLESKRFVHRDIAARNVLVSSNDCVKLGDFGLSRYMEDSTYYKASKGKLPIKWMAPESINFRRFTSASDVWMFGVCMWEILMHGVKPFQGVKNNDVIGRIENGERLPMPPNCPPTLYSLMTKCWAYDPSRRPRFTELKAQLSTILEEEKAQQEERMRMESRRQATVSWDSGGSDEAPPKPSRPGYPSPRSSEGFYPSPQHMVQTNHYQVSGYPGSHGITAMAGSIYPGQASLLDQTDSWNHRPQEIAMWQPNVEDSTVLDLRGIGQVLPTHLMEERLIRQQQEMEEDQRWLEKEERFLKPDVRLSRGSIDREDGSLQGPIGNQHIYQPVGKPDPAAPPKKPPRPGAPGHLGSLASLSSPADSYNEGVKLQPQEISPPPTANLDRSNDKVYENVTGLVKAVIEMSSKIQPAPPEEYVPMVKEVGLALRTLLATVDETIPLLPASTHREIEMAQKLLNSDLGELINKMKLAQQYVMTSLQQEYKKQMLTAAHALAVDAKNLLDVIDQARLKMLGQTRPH
Sequence of Streptavidin (Streptomyces avidinii) (P22629 whole entry, looked up): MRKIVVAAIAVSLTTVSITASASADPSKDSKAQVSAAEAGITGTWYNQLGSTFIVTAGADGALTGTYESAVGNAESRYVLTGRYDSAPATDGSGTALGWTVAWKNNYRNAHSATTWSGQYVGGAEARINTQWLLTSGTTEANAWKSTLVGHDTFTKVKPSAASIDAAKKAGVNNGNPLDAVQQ
Sequence of Torsin-1A (Homo sapiens) (O14656 whole entry, looked up): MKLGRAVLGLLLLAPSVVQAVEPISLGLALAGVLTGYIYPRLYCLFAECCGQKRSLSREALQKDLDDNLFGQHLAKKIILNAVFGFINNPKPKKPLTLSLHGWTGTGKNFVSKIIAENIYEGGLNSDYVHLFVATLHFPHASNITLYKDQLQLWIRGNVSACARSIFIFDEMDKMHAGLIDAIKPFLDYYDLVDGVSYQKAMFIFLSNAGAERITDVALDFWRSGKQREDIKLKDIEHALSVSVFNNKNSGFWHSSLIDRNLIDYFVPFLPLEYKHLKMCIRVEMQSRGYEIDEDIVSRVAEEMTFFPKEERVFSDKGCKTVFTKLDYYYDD
Sequence of Follistatin (Homo sapiens) (P19883 whole entry, looked up): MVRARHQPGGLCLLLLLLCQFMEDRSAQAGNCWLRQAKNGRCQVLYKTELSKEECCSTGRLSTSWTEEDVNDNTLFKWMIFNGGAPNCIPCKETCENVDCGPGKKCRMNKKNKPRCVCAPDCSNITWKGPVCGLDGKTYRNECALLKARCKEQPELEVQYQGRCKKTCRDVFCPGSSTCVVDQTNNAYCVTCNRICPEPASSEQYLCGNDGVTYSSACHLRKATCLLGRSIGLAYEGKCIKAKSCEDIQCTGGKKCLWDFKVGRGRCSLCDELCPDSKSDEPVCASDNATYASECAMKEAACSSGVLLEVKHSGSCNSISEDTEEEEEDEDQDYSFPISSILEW

SMILES	composite z-score [1]	composite z-score [2]	composite z-score [3]	composite z-score [4]	composite z-score [5]	composite z-score [6]	z-score [7]	composite z-score (Lefty1)	composite z-score [8]	z-score [9]	composite z-score [10]	z-score [11]	z-score [12]	z-score [13]	z-score [14]	composite z-score [15]	composite z-score [16]	composite z-score (Torsin-1A (Homo sapiens) [17])	composite z-score (Torsin-1A (Homo sapiens) [18])	composite z-score [19]
CN(C)CCCC[C@@H]1NC(=O)[C@@H]2C[C@H](C(=O)NCCCCCN)[C@H](c3ccc(O)cc3)N2C1=O	0.637	0.732	0.91	0.502	-0.126	-0.585	0.393	-0.318	1.09	-0.806 (inactive)	-0.286	0.202 (inactive)	-0.504 (inactive)	0.549 (inactive)	0.304 (inactive)	1.26	-0.0639	0.424	0.901	-0.631
COc1ccc([Si](C)(C)[C@H]2[C@H](CC(=O)N3Cc4ccccc4C[C@H]3CO)O[C@@]3(C(=O)N(Cc4cccc(I)c4)c4ccccc43)[C@@H]2C)cc1	1.67	0.0688	-0.706	0.321	1.57	2.13	-0.0488	1.64	0.539	-0.63 (inactive)	0.378	-4.1 (inactive)	-0.194 (inactive)	5.99 (inactive)	-0.919 (inactive)	0.795	-0.0102	3.09	2.17	2.15
[N-]=[N+]=NCc1ccccc1C[C@]1(C(=O)NCC(O)CO)COC(c2ccc(OCCCO)cc2)=N1 (stereo not given in full)	1.41	1.2	1.98	0.0694	0.831	-0.0586	1.18	-0.683	0.964	-0.0644 (inactive)	0.956	-1.57 (inactive)	0.305 (inactive)	1.12 (inactive)	-1.08 (inactive)	1.43	0.435	0.842	2.3	-1.03
O=C(NCC(F)(F)F)[C@@H]1c2ccccc2C(=O)N(Cc2ccccc2)[C@H]1c1ccc(CO)cc1	1.52	-1.3	-0.813	-1.17	-1.25	-1.34	0.764	-1.57	-0.595	-0.363 (inactive)	-0.18	-0.223 (inactive)	-0.0791 (inactive)	-0.269 (inactive)	-0.461 (inactive)	-0.27	-0.214	0.111	0.0036	-0.911
CCCCN1CC=CC23O[C@@H]4C=CCCOC(=O)C4[C@H]2C(=O)N(CCCO)[C@@H]3C1=O (stereo not given in full)	-1.31	-1.79	-0.274	-1.42	0.274	-0.469	-1.13	-0.439	-1.45	-0.11 (inactive)	-0.148	-2.05 (inactive)	-1.19 (inactive)	-0.484 (inactive)	0.46 (inactive)	-0.614	-0.176	-0.387	-0.954	-0.278
CCOC(=O)C=Cc1cccc(OC)c1O	0.447	-0.311	-0.227	0.102	-0.248	-1.13	-1.37	-0.679	0.859	-17.6 (active)	-0.811	-4.11 (inactive)	1.91 (inactive)	0.182 (inactive)	-0.791 (inactive)	-0.432	-0.13	-0.146	0.141	-0.8
COC(=O)[C@@]1(Cc2ccc(F)cc2)[C@H]2c3cc(C(=O)N(C)C)n(Cc4ccccn4)c3C[C@H]2CN1C(=O)c1ccccc1	1.12	1.26	1.08	0.685	0.251	-0.281	1.04	-0.12	0.647	3 (inactive)	-0.0131	-1.17 (inactive)	-0.75 (inactive)	-0.947 (inactive)	0.431 (inactive)	0.751	0.349	1.17	1.05	-0.285
CCOC(=O)C1=CC[C@@H](c2cccc(Cl)c2)N(S(=O)(=O)c2ccc(C)cc2)[C@H]1c1ccc(C#N)cc1	0.931	1.26	0.444	0.716	0.938	0.56	1.22	1.09	0.985	1.35 (inactive)	0.473	-1.1 (inactive)	0.494 (inactive)	-0.228 (inactive)	0.119 (inactive)	1.15	0.0627	0.384	0.788	0.741
COc1ccc([Si](C)(C)[C@H]2[C@H](CCO)O[C@@]3(C(=O)N(Cc4cccc(N5C(=O)c6cccc7cccc5c67)c4)c4ccccc43)[C@@H]2C)cc1	0.86	0.586	1.02	0.53	-0.16	-0.23	0.325	-0.0439	0.563	0.669 (inactive)	0.346	-6.95 (inactive)	0.0998 (inactive)	-0.011 (inactive)	-1.37 (inactive)	0.343	-0.176	-0.697	-0.318	0.329
C=C(C)[C@@H]1CC=C(C(O)C2C=CC3C(=O)N(Cc4ccccc4)C(=O)C3N2n2cnnc2)CC1 (stereo not given in full)	-0.087	-0.124	0.0147	0.818	0.507	-0.759	-1.11	0.551	1.19	1.67 (inactive)	-0.0115	-4.22 (inactive)	-1.38 (inactive)	0.22 (inactive)	-0.0578 (inactive)	0.258	0.0314	0.0146	-0.388	-0.408
